# Screening results: PubChem, several laboratories
# tim10-1 inh: tim10-1 yeast growth inhibition. S. cerevisiae tim10-1 ts strain growth, BacTiter-Glo, 24 h. inhibition, % at 20 µM. hit rate 2.2% among 330,000. AID 463190;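 active means inhibition of at least 40%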;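 further: mutant grown at 25 °C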
# NALP1 yeast inh: inhibitors of NALP1 inflammasome in yeast; S. cerevisiae NALP1/ASC/caspase-1 growth, X-gal OD620, 72 h; inhibition, % at 10 µM; hit rate 0.61% among 280,000; AID 2071; in the data active means inhibition mostly above about 24%, no sharp cut-off; inactive means mostly below about 32%
# NALP3 yeast inh: NALP3 inhibition in yeast; Yeast reconstituted NLRP3/ASC/caspase-1, beta-gal luminescence, 24 h; inhibition, % at 10 µM; hit rate 0.39% among 330,000; AID 2825;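 active means inhibition of 50% or more; inactive means inhibition below 50%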
# PfHsp90 set2: reduces growth (ATP signal) of yeast expressing P. falciparum Hsp90; AID 504621; hit rate 0.32% among 310,000; S. cerevisiae expressing PfHsp90, BacTiter-Glo ATP, 48 h; yeast lacking PDR1 and PDR3 efflux regulators; inhibition, % at 9.4 µM;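 active means every replicate shows inhibition above about 80%, whatever the replicate mean, limit read from the data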
# TIM10 inh: inhibits growth of TIM10 yeast strain; S. cerevisiae TIM10 strain growth, BacTiter-Glo luminescence, 24 h; inhibition, % at 10 µM; hit rate 1.4% among 330,000; AID 463195;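 active means inhibition of 40% or more at the single tested concentration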;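 further: wild-type TIM10 isogenic control strain grown at permissive 25 °C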
# tim23-1 inh: growth inhibitors of tim23-1 mutant yeast; S. cerevisiae tim23-1 growth, BacTiter-Glo luminescence, 24 h; inhibition, % at 20 µM; hit rate 1.3% among 330,000; AID 463212;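 active means growth inhibition of the mutant yeast at or above 50%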;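 further: temperature-sensitive mutant grown at 25 °C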
# tim10-1 conf: confirmation of tim10-1 mutant yeast growth inhibitors; shares compounds with tim10-1 inh; S. cerevisiae tim10-1 ts strain growth, BacTiter-Glo, 24 h; inhibition, % at 20 µM; hit rate 56% among 7,400; AID 463213;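 active means inhibition of yeast growth at or above a set limit in either of two repeat tests at 20 µM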;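 further: tim10-1 mutant grown at permissive 25 °C to find synthetic lethal compounds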
# TIM10 conf: TIM10 yeast growth inhibition, confirmed; AID 463215; inhibition, % at 10 µM; shares compounds with TIM10 inh; hit rate 63% among 4,600; S. cerevisiae tim10 strain growth, BacTiter-Glo luminescence, 24 h;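 active means inhibition of yeast growth at or above a set limit in either of two replicates at 10 µM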; further: this counterscreen used the strain with wild-type TIM10
# tim23-1 confirm: tim23-1 yeast growth inhibition, confirmed; inhibition, % at 20 µM; hit rate 83% among 4,400; shares compounds with tim23-1 inh; S. cerevisiae tim23-1 growth, BacTiter-Glo luminescence, 24 h;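 active means inhibition above about 39% in either of two replicate wells at 20 µM, limit read from the data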;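 further: temperature-sensitive tim23-1 mutant grown at 25 °C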
# Numbers stand for hits; . = inactive; / = no result given. Sampled rows, rich in hits. Any-hit rate of the full collection: about 4.1%.
SMILES,tim10-1 inh,NALP1 yeast inh,NALP3 yeast inh,PfHsp90 set2,TIM10 inh,tim23-1 inh,tim10-1 conf,TIM10 conf,tim23-1 confirm
Cc1cc(OCC(=O)O/N=C(\N)c2ccccc2)cc(C)c1Cl,64,.,.,.,.,73,49,/,80
COc1ccc(/C=C(\C#N)C(=O)NCc2ccccc2)cc1O,.,.,.,.,.,.,/,/,/
Cc1ccc(N(C)C2=NC(=O)CS2)cc1Cl,.,.,.,.,.,.,/,/,/
Oc1cccc2ccc(Nc3ccccn3)nc12,66.6,.,.,/,.,52.0,64.0,/,79.3
CCN(CC)c1ccc(NC(=O)c2ccc3c(c2)OCO3)cc1,.,.,.,.,.,.,/,/,/
CC1CCc2nc3ccccc3c(C(=O)OCC(=O)NC3CCS(=O)(=O)C3)c2C1 (centres undefined),.,.,.,.,.,.,/,/,/
O=C(/C=C/c1cccc(C(F)(F)F)c1)Nc1cccc(C(F)(F)F)c1,55.0,.,.,105.2,57.7,72.0,56.1,53.5,69.4
S=C(Nc1ccccc1)N1CCn2c1nc1ccccc12,56,.,.,.,42,66,33,44,55
COc1ccc(N2C(=NC(=O)CC3CCCCC3)SC3CS(=O)(=O)CC32)cc1 (centres undefined),.,.,.,.,.,.,/,/,/
O=C(CSc1nnnn1-c1cccc(O)c1)NC1CC1,.,.,.,.,.,.,/,/,/
COc1cccc(CN2CC(C(=O)NCC3CCOCC3)CCC2=O)c1 (centres undefined),.,.,.,.,.,.,/,/,/
Cc1nc2cc(C(=O)NCc3ccc4c(c3)OCO4)ccc2n1-c1ccc(Br)cc1,47,.,.,.,.,52,39,/,48
CC(C)Cn1c2c(c(O)c(C(=O)Nc3ncccc3O)c1=O)CCCC2,40.5,.,.,.,49.6,55.0,42.7,57.0,60.8
Cc1ccc(C)c(C(=O)O/N=C(\N)c2ccc(Br)cc2)c1,57,.,.,.,87,86,33,87,61
Cc1ccc(CNc2oc(-c3cccs3)nc2C#N)cc1,43.7,.,.,.,.,52.2,.,/,46.5
CCOc1cc(/C=C2/C(=O)ON=C2C)ccc1OCc1ccccc1F,52.5,.,.,.,.,58.2,.,/,52.2
N/C(=N\OC(=O)C12CC3CC(CC(C3)C1)C2)c1ccccc1,64.5,.,.,.,78.7,70.4,53.7,77.9,70.9
CCCOc1ccccc1/C=C(\C#N)C(=O)Nc1cccc(C)n1,49,.,.,.,.,56,45,/,57
Cc1ccccc1/C(N)=N/OC(=O)c1ccc(F)cc1,44,.,.,.,73,74,43,56,67
COCCCNC(=S)N1CCN(c2nc(C)nc3sc4c(c23)CCCC4)CC1,.,.,.,.,.,.,/,/,/
COC(=O)CC1=NN(c2ccccc2)C(=O)/C1=C\c1ccc(OC)cc1,.,.,.,.,.,.,/,/,/
N/C(=N\OC(=O)/C=C/c1ccccc1)c1ccccc1,43,.,.,.,45,77,53,63,73
COc1ccc(S(=O)(=O)CC(=O)c2cc3cc(Br)ccc3oc2=O)cc1,62,.,.,.,.,72,50,/,85
O=C(COC(=O)c1ccc(Br)o1)c1ccc(S(=O)(=O)N2CCCCC2)cc1,.,/,.,.,.,.,/,/,/
S=C(NCCc1ccccc1)N/N=C/c1c(Cl)cccc1Cl,.,.,.,.,.,.,/,/,/
SMILES,tim10-1 inh,NALP1 yeast inh,NALP3 yeast inh,PfHsp90 set2,TIM10 inh,tim23-1 inh,tim10-1 conf,TIM10 conf,tim23-1 confirm
C[C@H](CO)N1C[C@H](C)[C@@H](CN(C)Cc2ccc(Cl)c(Cl)c2)Oc2c(NS(=O)(=O)c3cn(C)cn3)cccc2C1=O,.,/,.,.,.,.,/,/,/
O=C1CC(=Nc2ccccc2)NN1c1ccccc1,55,.,.,/,49,59,45,44,76
COc1cccc(CNC(=O)c2cc3c(C)nc4ccccc4c3o2)c1,.,.,.,.,.,.,/,/,/
Clc1cccc(N/N=C(\Cc2nc3ccccc3[nH]2)c2ccccc2)c1,40.3,.,.,.,55.9,64.4,.,.,.
Cc1cccc(/C(N)=N/OC(=O)CCc2ccccc2)c1,59,.,.,.,53,63,52,46,46
C/C(=N\NC(=O)c1ccccc1)c1ccccc1F,.,.,.,/,.,.,/,/,/
Cc1ccc(/C(N)=N/OC(=O)CCCc2ccccc2)cc1,54,.,.,.,60,70,49,63,66
Cc1cccc(NC(=O)c2ccc(COc3ccccc3)o2)n1,.,.,.,.,.,.,/,/,/
S=c1[nH]nc(-c2ccc(Cl)cc2)n1/N=C/C=C/c1ccco1,44.6,.,.,.,.,51.4,.,/,.
CCCN1Cc2cccc(C(=O)Nc3ccc4c(c3)OCO4)c2C1=O,.,.,.,.,.,.,/,/,/
Cc1ccc(C(=O)Nc2ncccc2O)o1,.,/,.,.,.,.,/,/,/
Oc1ccc2ccccc2c1N=Nc1ccccn1,51.8,.,.,124.7,.,52.4,45.9,/,58.8
CC(C)NC(=O)/C(C#N)=C/c1cccc(NC(=O)c2ccccc2Cl)c1,70,.,.,.,63,78,67,.,67
Cc1ccc(C(=O)CSC2=C(C#N)C(c3ccco3)C3=C(CCCC3=O)N2)cc1 (centres undefined),.,.,.,.,.,.,/,/,/
CCOc1ccc(NC(=O)CN(C)C(=O)C2CCCO2)cc1OCC (centres undefined),.,/,.,/,.,.,/,/,/
CS(=O)(=O)N(CC(=O)NCc1ccco1)c1ccc(OCc2ccccc2)cc1,.,.,.,.,.,.,/,/,/
COc1cccc(-c2sc3cc(OC)c(OC)cc3c2-c2ccc(OCCN3CCCCC3)cc2)c1,.,/,/,.,.,.,/,/,/
O=[N+]([O-])c1cccc(-c2nc3ccccc3s/c2=N/O)c1,71.3,.,.,.,57.3,82.1,55.0,69.1,54.3
N/C(=N\OC(=O)c1ccoc1)c1ccc(Br)cc1,59,.,.,.,71,81,54,64,84
COc1cccc(C(=O)NC2CCCc3c2cnn3-c2ccc(C)c(C)c2)c1OC (centres undefined),.,.,.,.,.,.,/,/,/
CC(C)C(=O)Nc1nnc(-c2ccccc2)o1,.,.,.,.,.,.,/,/,/
COc1ccc(NC(=O)COc2ccc3c(c2)OCO3)cc1,.,.,.,.,.,.,/,/,/
